ARNT-TACC3 inh – disruptors of ARNT/TACC3 protein interaction, primary screen, biochemical, AlphaScreen, single concentration | 390,000 compounds, 0.66% hits | inhibition, % at 9.99 µM | AlphaScreen His-ARNT PAS-B/GST-TACC3 binding, luminescence; TACC3 fragment carries E629A point mutation;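 active = mean inhibition of replicates at least 50% and at least half of replicates each reaching 50%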
ERp5 inh – inhibitors of ERp5-driven insulin aggregation, primary screen, biochemical, turbidity, absorbance 650 nm, single point. Protein disulfide-isomerase A6 (Homo sapiens), Q15084. 90 min. inhibition, % at 9.99 µM. 350,000 compounds, 0.05% hits;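 active = mean replicate inhibition above about 25%, with every replicate also reaching it, limit read from the data, passing the limit was not always enough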
Target sequence (Q15084 whole entry, looked up): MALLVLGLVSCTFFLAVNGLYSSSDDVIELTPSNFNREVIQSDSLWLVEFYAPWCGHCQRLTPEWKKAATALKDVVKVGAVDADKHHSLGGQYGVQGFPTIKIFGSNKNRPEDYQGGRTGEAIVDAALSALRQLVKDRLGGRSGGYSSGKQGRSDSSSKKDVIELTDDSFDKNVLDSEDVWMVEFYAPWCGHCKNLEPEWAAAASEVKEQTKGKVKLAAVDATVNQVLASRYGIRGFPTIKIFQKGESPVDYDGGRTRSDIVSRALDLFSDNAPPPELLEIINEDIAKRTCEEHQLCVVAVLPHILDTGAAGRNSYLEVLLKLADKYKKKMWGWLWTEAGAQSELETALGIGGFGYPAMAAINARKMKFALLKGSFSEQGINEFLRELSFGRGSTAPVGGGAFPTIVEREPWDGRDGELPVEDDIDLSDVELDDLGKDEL
PglD inh – C. jejuni PglD acetyltransferase inhibitors, primary screen, biochemical, DTNB colorimetric, single point. purified PglD enzyme, DTNB colorimetric CoA detection. UDP-N-acetylbacillosamine N-acetyltransferase PglD (Campylobacter jejuni). 360,000 compounds, 0.098% hits. inhibition, % at 12.5 µM; in the data active = inhibition above about 16%, passing the limit was not always enough
ALR H2O2 inh – inhibitors of human ALR sulfhydryl oxidase, primary screen, biochemical, H2O2 detection, HRP-luminol luminescence, single point; purified ALR, DTT oxidation; inhibition, % (concentration not given with the values); 290,000 compounds, 3.8% hits;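 active = mean replicate inhibition above about 79%, with every replicate also reaching it, limit read from the data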
Target sequence (P55789 whole entry, looked up): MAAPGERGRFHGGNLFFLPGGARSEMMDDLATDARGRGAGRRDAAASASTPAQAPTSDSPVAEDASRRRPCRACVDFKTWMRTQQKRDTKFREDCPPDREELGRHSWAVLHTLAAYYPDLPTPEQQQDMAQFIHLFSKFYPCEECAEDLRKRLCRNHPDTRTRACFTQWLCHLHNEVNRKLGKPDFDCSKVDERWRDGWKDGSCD
PDI inh – inhibitors of human PDI, primary screen, biochemical, turbidity, single point, plate reader; Protein disulfide-isomerase (Homo sapiens), P07237; PDI insulin aggregation turbidity, A650, 90 min; inhibition, % at 10 µM; 350,000 compounds, 0.052% hits; AID 588391, 2011;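 active = mean inhibition across replicates of 30% or more, whatever share of single replicates reach that level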
NRP1-CendR mod – modulators of CendR peptide binding to NRP-1, primary screen, biochemical, fluorescence polarization, uHTS. Neuropilin-1 (Homo sapiens), O14786. FAM-RPARPAR peptide binding to NRP-1. inhibition, % at 25 µM. 360,000 compounds, 0.85% hits;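 active = inhibition or corrected inhibition above about 18%, plus a signal ratio from 0.5 to 1.5, limit read from the data, passing the limit was not always enough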
Large screens that a line does not name were inactive. Many of the other results were omitted from the sample, so hits are more common in it than they were.

COCc1cn(CC[C@H]2CC[C@@H](NC(=O)Nc3ccc(Cl)cc3)[C@@H](CO)O2)nn1	none (no result: ALR H2O2 inh, PDI inh, NRP1-CendR mod)
COCC(=O)Nc1ccc2c(c1)C(=O)N(C)C[C@H](OC)[C@@H](C)CN(C(=O)Cc1ccccn1)[C@H](C)CO2	none (no result: ALR H2O2 inh, PDI inh, NRP1-CendR mod)
COc1cc(-c2cc(=O)c3ccccc3o2)ccc1O	ALR H2O2 inh 99 (no result: PDI inh)
O=C(O)c1cccc(-c2ccc(/C=N/Nc3nn[nH]n3)o2)c1	ARNT-TACC3 inh 67 (no result: PglD inh)
COc1ccc([N+](=O)[O-])cc1NC(=O)CSCc1ccccc1C	ALR H2O2 inh 98.9 (no result: ERp5 inh, PglD inh)
CCCC(=O)Nc1sc(C(=O)Nc2cccc(N)c2)c(C)c1C(=O)OC	ALR H2O2 inh 98.3
COc1ccc(NC(=O)N(C)C[C@H]2OCCCC[C@H](C)Oc3ccc(NC(=O)c4ccccc4)cc3C(=O)N([C@H](C)CO)C[C@H]2C)cc1	none (no result: ARNT-TACC3 inh, PglD inh, ALR H2O2 inh, PDI inh, NRP1-CendR mod)
COc1cccc(-c2nc(CS(=O)(=O)CC(=O)Nc3ccccc3C)c(C)o2)c1	none
CCOC(=O)c1c(N2C(=O)Nc3ccccc3N2O)sc2c1CCCCC2	ALR H2O2 inh 95.1 (no result: PglD inh)
O=C(O)c1ccc(C(=O)Nc2cccc3ccccc23)c(C(=O)O)c1	NRP1-CendR mod 25
CCCSc1ccc([C@H]2N[C@@](C)(C(=O)OC)[C@H]3C(=O)N(C)C(=O)[C@@H]23)cc1OC	NRP1-CendR mod 27.5
CCNC(=O)C[C@@H]1CC[C@@H]2[C@H](COC[C@@H](O)CN2C(=O)c2cc(Cl)cc(Cl)c2)O1	none (no result: ERp5 inh, ALR H2O2 inh, PDI inh, NRP1-CendR mod)
N#C[C@@H]1[C@@H](c2ccc(-c3ccncc3)cc2)[C@@H](CO)N1C(=O)C1CCC1	none (no result: ALR H2O2 inh, PDI inh, NRP1-CendR mod)
O=C1CCCCN1CCC(=O)N1CCCC(N2CCN(c3ccccc3)CC2)C1 (stereo unspecified)	ALR H2O2 inh 93
CCn1c(=O)n(CC(=O)Nc2cc(OC)ccc2OC)c(=O)c2ccccc21	ALR H2O2 inh 98.7 (no result: ERp5 inh)
C/C=C/c1ccc([C@H]2[C@H](CO)N(C(=O)CC)[C@H]2CN(C)S(C)(=O)=O)cc1	none (no result: ERp5 inh, ALR H2O2 inh, PDI inh, NRP1-CendR mod)
COc1ccc(/C=N/NC(=O)CN(C2=NS(=O)(=O)c3ccccc32)c2ccccc2)cc1	none (no result: ERp5 inh)
O=C(NC1CCCC1)N1CC(=O)N2[C@H](CO)[C@@H](c3ccc(-c4cccnc4)cc3)[C@@H]2C1	none (no result: ARNT-TACC3 inh, PglD inh, ALR H2O2 inh, PDI inh, NRP1-CendR mod)
C[C@H]1CN([C@@H](C)CO)C(=O)c2cc(NC(=O)c3ccncc3)ccc2O[C@@H]1CN(C)Cc1ccccc1	none (no result: ALR H2O2 inh, PDI inh, NRP1-CendR mod)
O=C(c1ccc(OCC2CCCO2)cc1)N1CCN(c2ccccc2)CC1 (stereo unspecified)	ALR H2O2 inh 98 (no result: ARNT-TACC3 inh)
O=C(O)CC(SCC(=O)Nc1ccc(S(=O)(=O)N2CCCC2)cc1)C(=O)O (stereo unspecified)	ALR H2O2 inh 100 (no result: ARNT-TACC3 inh)
COc1ccc(-c2nc(CSCC(=O)N3CCN(C4CCCCC4)CC3)c(C)o2)cc1OC	none (no result: ALR H2O2 inh, PDI inh)
O=C(CCN1CCCCO1)N1CCCC(N2CCN(c3ccc(F)cc3)CC2)C1 (stereo unspecified)	ALR H2O2 inh 97
C=CCSc1nc(O)c(C2OC(=O)c3c2ccc(OC)c3OC)c(=O)n1-c1ccccc1 (stereo unspecified)	ALR H2O2 inh 97
COc1cc(/C=N/NC(=O)c2cc(-c3ccco3)nc3ccccc23)cc(OC)c1O	ALR H2O2 inh 97 (no result: PglD inh)
COc1cc(NC2c3ccccc3C(=O)N2c2cc(C)ccn2)cc(OC)c1OC (stereo unspecified)	ALR H2O2 inh 95 (no result: PDI inh)
COc1ccc(/C=C2\S/C(=N/S(=O)(=O)c3cccs3)NC2=O)cc1	ALR H2O2 inh 97 (no result: PglD inh)
COc1ccc(-c2cccc(C3CC=CC4C3C(=O)N(Cc3ccccc3)C4c3ccc4ccccc4c3)c2)cc1 (stereo unspecified)	NRP1-CendR mod 28 (no result: ALR H2O2 inh)
COCCN1C[C@@H](CO)O[C@@H](n2cnc3c(N(C)C(C)C)ncnc32)C1	NRP1-CendR mod 24 (no result: ARNT-TACC3 inh, ALR H2O2 inh)
COc1cc(CNCc2ccccn2)ccc1OCC(N)=O	ARNT-TACC3 inh 49
O=C(c1ccccc1F)N1C[C@H]2[C@@H](c3ccccc31)[C@H](CO)N2C(=O)c1ccncc1	none (no result: ALR H2O2 inh, PDI inh, NRP1-CendR mod)
[O-][n+]1cccc2cccc(O)c21	ARNT-TACC3 inh 53.0 (no result: ALR H2O2 inh)
CCOc1ccc2nc(NC(=O)CS(=O)(=O)c3ccc(C)cc3)sc2c1	ALR H2O2 inh 80.9
COc1ccccc1/C=N/NC(=O)CN(C1=NS(=O)(=O)c2ccccc21)c1ccccc1	NRP1-CendR mod 26 (no result: ERp5 inh, PglD inh)
C[C@H]1CCC[C@]2(O[C@@H](CCO)C[C@@H](O)[C@@H]2O)O1	none
O=C(C[C@H]1C[C@@H]2c3cc(NC(=O)c4ccc5c(c4)OCO5)ccc3O[C@@H]2[C@H](CO)O1)NCCN1CCCCC1	none (no result: ALR H2O2 inh, PDI inh, NRP1-CendR mod)
O=C(COC(=O)C1CC1)NCCc1ccccc1	none
Cc1cc2c(cc1S(=O)(=O)NC1CCCCC1C)OCC(=O)N2 (stereo unspecified)	NRP1-CendR mod 40
COc1cccc(N2C(=O)C3CCCN3C2c2ccc(N(C)C)cc2)c1 (stereo unspecified)	ALR H2O2 inh 95 (no result: PDI inh)
COc1cccc(NC(=O)CSCC(=O)Nc2ccccc2)c1	none (no result: ERp5 inh, ALR H2O2 inh)
CN1CCN(C(=O)c2cc3c(c(-c4cccc(C#CCC5CCCC5)c4)n2)[C@H](CCO)N(S(=O)C(C)(C)C)C3)CC1 (stereo partly specified)	none (no result: ALR H2O2 inh, PDI inh, NRP1-CendR mod)
COc1cc(C(=O)O)nc2ccccc12	ARNT-TACC3 inh 58 (no result: ERp5 inh)
C[C@@H]1CCCCO[C@@H](CN(C)S(=O)(=O)c2ccc(Cl)cc2)[C@H](C)CN([C@H](C)CO)C(=O)c2cc(NC(=O)Nc3ccc(F)cc3)ccc2O1	none (no result: ALR H2O2 inh, PDI inh, NRP1-CendR mod)
O=c1oc2ccccc2cc1-c1csc(NN=C2CCCC2)n1	ALR H2O2 inh 98 (no result: ERp5 inh)
O=C(O)c1[nH]c2ccccc2c1NS(=O)(=O)c1ccc(F)cc1	ALR H2O2 inh 94
CCCNC(=O)C[C@H]1CC[C@@H]2[C@@H](COc3ccc(NC(=O)Cc4ccccc4)cc3C(=O)N2C)O1	none (no result: ALR H2O2 inh, PDI inh, NRP1-CendR mod)
C#CCSc1nnc(-c2cccc3ccccc23)o1	ALR H2O2 inh 97 (no result: ERp5 inh, PglD inh)
C[C@@H]1CN([C@@H](C)CO)C(=O)c2cc(C#CC3CC3)cnc2O[C@@H]1CN(C)C(=O)c1ccccc1	none (no result: ALR H2O2 inh, PDI inh, NRP1-CendR mod)
Cc1c(/C=N\NC(=O)c2ccc(F)cc2)cnn1C	ALR H2O2 inh 99 (no result: ARNT-TACC3 inh, ERp5 inh, PglD inh)
COc1ccc2[nH]c(=O)c(CN(C(=O)c3ccccn3)C3CCCCC3)cc2c1	ALR H2O2 inh 99.0 (no result: ERp5 inh)
O=C(C[C@H]1CC[C@@H](NS(=O)(=O)c2ccc(F)cc2)[C@H](CO)O1)NC1CCC1	ARNT-TACC3 inh 30 (no result: ALR H2O2 inh, PDI inh, NRP1-CendR mod)
COc1ccc(C(=O)NNC(=S)NC(=O)c2ccc(Cl)cc2)cc1	none (no result: PglD inh, PDI inh, NRP1-CendR mod)
CNC(=S)N1N=C(c2ccc(Br)cc2)CC1c1ccc(N(C)C)cc1 (stereo unspecified)	NRP1-CendR mod 32.5 (no result: PglD inh, ALR H2O2 inh)
O=C(C[C@@H]1CC[C@@H](NS(=O)(=O)c2ccc(F)cc2)[C@@H](CO)O1)NCCN1CCCCC1	none (no result: ARNT-TACC3 inh, ALR H2O2 inh, PDI inh, NRP1-CendR mod)
COC(=O)c1sc(NC(=O)c2ccc(Cn3cc(Cl)cn3)o2)c(C#N)c1C	ALR H2O2 inh 88 (no result: ERp5 inh)
COc1ccc(CN(C)C[C@H]2OCCCC[C@H](C)Oc3ccc(NS(=O)(=O)c4ccc(F)cc4)cc3C(=O)N([C@@H](C)CO)C[C@H]2C)cc1	none (no result: ALR H2O2 inh, PDI inh, NRP1-CendR mod)
O=c1cc(CO)oc(C(Nc2ccccn2)c2ccc(C(F)(F)F)cc2)c1O (stereo unspecified)	none (no result: ERp5 inh)
C[C@H]1CN([C@@H](C)CO)C(=O)c2cc(NC(=O)C3CC3)ccc2O[C@@H]1CN(C)Cc1ccccc1	none (no result: ALR H2O2 inh, PDI inh, NRP1-CendR mod)
Cc1ccccc1-c1ccc([C@@H]2[C@@H](CO)N3C(=O)CN(C(=O)Nc4ccc(F)cc4)C[C@@H]23)cc1	none (no result: ARNT-TACC3 inh, PglD inh, ALR H2O2 inh, PDI inh, NRP1-CendR mod)

Screening results (PubChem)
